In PubChem BioAssay (NCI):
Compounds without any hit were thinned out: in the full panel of roughly 83,000, 20% have a hit.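 Percent growth is the endpoint: 0 to 100 indicates growth inhibition (40 means 60% inhibition), 0 means no net growth, and negative values indicate cell death.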 Values without a mark were called inactive. Calls of active or inactive are those of the source. How the source made its calls: active means growth percent below 10; inactive means the rest.

Test system: HL-60(TB) leukemia
Assay: NCI-60 one-dose screen, 48 h (100 = growth as untreated, 0 = no growth, -100 = all killed)
Conditions: 10 µM unless noted

| Structure (SMILES) | growth |
| --- | --- |
| O=C(c1ccc(Cl)cc1)C1[C@H](c2ccccc2Br)[C@@H](c2ccccc2)NC12C(=O)Nc1ccc(Br)cc12 (stereo partly drawn) | -6.61% (active) |
| O=C(Nc1nc2ccc([N+](=O)[O-])cc2s1)Nc1ccccc1F | -8.08% (active) |
| CN(C)c1nc(NCCNS(=O)(=O)c2ccc(C3=Nc4c(N)nc(N)nc4NC(c4ccc(Cl)cc4)C3)cc2)nc(N2CCOCC2)n1 (stereo not drawn) | 28.1% |
| COc1cccc(/C=C/c2nc3ccccc3c(=O)n2CC(=O)Nc2ccc(Cl)cc2)c1 | 115% |
| Cc1c(C(=O)NNC(=O)c2ccc(Cl)cc2)nnn1-c1ccc(Cl)cc1 | 100% |
| COc1cc(/C=C/C(=O)c2nnn(-c3ccc(Cl)cc3)c2C)cc(OC)c1OC | -5.43% (active) |
| C=CCSc1nnc(-c2c(C)nc3sccn23)o1 | 119% |
| Cc1sc(C(NC(=O)OCCn2c([N+](=O)[O-])cnc2C)C(F)(F)Cl)nc1-c1ccc(OC(F)(F)F)cc1 (stereo not drawn) | -6.23% (active) |
| Cc1cc2nc3c4ccccc4n(CC4=NCCN4)c3nc2cc1C | -55.6% (active) |
| Cc1ccc(Nc2nnc(-c3c[nH]c4ccccc34)o2)c(C)c1 | 1.4% (active) |
| O=c1c2ccccc2nc(-c2ccccc2)n1/N=C/c1ccc2ccccc2c1 | 35.7% |
| C=Cn1cc(C(=O)O)c(=O)c2cc(F)c(N3CCN(c4nccc(-c5nccs5)n4)CC3)cc21 | -24.7% (active) |
| COc1ccc(-c2cc(C(=O)N=Nc3c(O)[nH]c4ccccc34)c3ccccc3n2)cc1 | 56.2% |
| Cc1cc2c(cc1Cl)C(=O)/C(=C/c1ccccc1)O2 | -13.7% (active) |
| OCc1[nH]nc2cc(Nc3ncc4ccc(Br)c(OC5CCC(O)CC5)c4n3)ccc12 (stereo not drawn) | -40.1% (active) |
| O=c1oc2ccc(-c3ccc(F)cc3F)cc2c(=O)n1-c1ccc(F)cc1 | -40.6% (active) |
| O=C1Nc2cc(-c3ccc(NS(=O)(=O)c4ccc(-c5ccccc5)cc4)cc3)ccc2/C1=C/c1ccc[nH]1 | 31% |
| CCOc1ccc(-c2cc(-c3cc(C(C)C)c(O)cc3C)nn2-c2ccc(S(N)(=O)=O)cc2)cc1 | 9.77% (active) |
| Cc1c(C(=O)NNC(=O)Nc2ccc(Cl)cc2)nnn1-c1ccc(Br)cc1 | 103% |

| Structure (SMILES) | growth |
| --- | --- |
| COc1ccccc1C(=O)NN1C(=O)/C(=C/C2=Cc3ccccc3OC2)SC1=S | 97.2% |
| CNC(=O)c1cc(Oc2ccc3nc(NC(=O)Nc4cccc(OC(F)(F)F)c4)sc3c2)ccn1 | 62.7% |
| N#Cc1c(NC(=O)c2ccc(C(F)(F)F)cc2)sc2c1CCC(=O)C2 | 7.73% (active) |
| CC(C)Sc1nc(NCCc2c[nH]c3ccccc23)c(C#N)c(-c2ccc(F)cc2)n1 | 27% |
| Nc1n[nH]c2cccc(C#Cc3cccc(NC(=O)Nc4cc(C(F)(F)F)cc(C(F)(F)F)c4)c3)c12 | -9.4% (active) |
| O=C(N/N=C/c1ccc(Cl)cc1)c1ccc(OCc2nc3ccc(Cl)cc3[nH]2)cc1 | 81.7% |
| O=C(/C=C/c1cccc(OCc2ccccc2)c1)c1nc2ccccc2[nH]1 | 5.75% (active) |
| Cc1cc2nc3c4ccccc4n(CCO)c3nc2cc1C | 101% |
| NS(=O)(=O)c1ccc(Nc2nc(N/N=C/c3cc(Br)c(O)c(Br)c3)nc(Nc3ccccc3)n2)cc1 | 47.3% |
| COc1ccc(C(=O)NC(=S)N2CCN(c3ncnc4c3cnn4-c3ccccc3)CC2)cc1 | 80.5% |
| O=C1CCC(N2Cc3cc(CC(=O)Nc4ccc(N5CCCCC5)cc4)ccc3C2=O)C(=O)N1 (stereo not drawn) | -0.226% (active) |
| COc1ccc2ccccc2c1/C=C1\SC(=Nc2ccc(O)cc2)NC1=O | -29.9% (active) |
| C#C[C@]1(O)CC[C@H]2[C@@H]3CC=C4c5sc(-c6ccc([N+](=O)[O-])cc6)nc5CC[C@]4(C)[C@H]3CC[C@@]21C | 23.7% |
| Nc1cccc(SCc2cc3ccccc3[nH]c2=O)c1 | 42.2% |
| CC(=O)OCC1OC(OC2C(COC(C)=O)OC(n3cc(COc4ccc5ccc(=O)oc5c4)nn3)C(OC(C)=O)C2OC(C)=O)C(OC(C)=O)C(OC(C)=O)C1OC(C)=O (stereo not drawn) | 103% |
| Cn1cc(-c2cc3nc(-c4c[nH]c5ccc(Br)cc45)cc(N)n3n2)c2ccccc21 | -45.3% (active) |
| CCCCC[C@@H]1C/C=C(\C)[C@@H](O)C(C)(C)C(=O)[C@@H](C)/C=C(\C)[C@@H]2C[C@H](O)C[C@](O)(CC(=O)O1)O2 | 11.8% |
| C#CCOc1cc(N(CC)CC)ccc1C(C(=O)NC(C)(C)C)N(C(=O)C1CCc2cc(F)ccc2O1)c1ccccc1F (stereo not drawn) | -13.5% (active) |
| CC1(c2ccccc2)NC(=O)N(CC(=O)Nc2ccc(C(=O)/C=C/c3ccccc3)cc2)C1=O (stereo not drawn) | 10.1% |
